Assay [1] can be described thus: NCI Yeast Anticancer Drug Screen. Data for the rad50 strain (AID 155).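 Further: 0% = growth of vehicle-only cultures of the same strain.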 Particulars: S. cerevisiae rad50 strain growth inhibition, hits give high values. The method, boiled down: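 Compounds were tested on a yeast strain with an engineered DNA damage repair alteration; the reported value is growth inhibition normalised to vehicle treatment.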
A short description of assay [2]: NCI Yeast Anticancer Drug Screen. Data for the mec2-1 strain (AID 157). Particulars: S. cerevisiae mec2-1 strain, hits give high values. The gist of the method:
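Strain: mec2-1 (DNA repair/cell cycle alteration). Compound exposure, then growth measured; inhibition expressed relative to vehicle.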

The nature of assay [3]: NCI Yeast Anticancer Drug Screen. Data for the sgs1 mgt1 strain (AID 161).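 Further: 0% = growth of cultures given vehicle only.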 To be noted: S. cerevisiae sgs1 mgt1 strain, hits give high values. The gist of the method:
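Test agents were incubated with a DNA-repair-mutant yeast strain. Growth was then read and compared against vehicle-treated controls.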

Assay [4] is described as follows: NCI Yeast Anticancer Drug Screen. Data for the cln2 rad14 strain (AID 165).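 Further: 0% = growth equal to vehicle treated cultures.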 To be noted: S. cerevisiae cln2 rad14 strain, hits give high values. The method, boiled down: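 Compounds are applied to the cln2 rad14 yeast strain, and growth is then compared with that of vehicle-treated cultures to give inhibition.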
Assay [5] can be described thus: NCI Yeast Anticancer Drug Screen. Data for the bub3 strain (AID 167). Particulars: S. cerevisiae bub3 mutant strain, hits give high values. The gist of the method:
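Growth of a checkpoint-deficient yeast mutant is measured after compound exposure. Values represent inhibition relative to vehicle.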

Assay [6] in a line: NCI Yeast Anticancer Drug Screen. Data for the mlh1 rad18 strain (AID 175). To be noted: S. cerevisiae mlh1 rad18 strain growth inhibition, hits give high values. The method, boiled down: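 Read-out is yeast growth inhibition, calculated against vehicle-only controls. The compound was applied to a strain engineered with DNA damage repair alterations.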
The mark [7] stands for this setting: at 5.0 µM (retest, dose inferred, filed as 0.5).
[8] abbreviates: at 50.0 µM (retest, dose inferred, filed as 5.0).

This is part of a sample that, as a whole, favours compounds with a hit. Of some 79,000 tested, about 15% had one in any assay. A number with no mark means an inactive call. Calls of active or inactive are those of the source. No stated cut-off is given here; in the data, active means growth inhibition above about 70%; inactive means the rest.

Turning to `CC1=NOC(=O)C1N=Nc1ccc(Br)cc1C` (stereo not given), the growth inhibition in assay [1] (setting [7]) was 99% (active); in assay [1] (setting [8]), 95% (active); in assay [1] (at 50.0 µM) it was 93% (active); in assay [2] (setting [7]), 100% (active); in assay [2] (setting [8]), 96% (active); in assay [2] (at 50.0 µM) it was 94.6% (active). Moreover, the growth inhibition in assay [3] (setting [7]) is 99% (active); in assay [3] (setting [8]) it was 94% (active); in assay [3] (at 50.0 µM), 94.8% (active); in assay [4] (setting [7]) it was 99% (active); in assay [4] (setting [8]), 94% (active); in assay [4] (at 50.0 µM), 92.8% (active). Further, the growth inhibition is 99% (active) in assay [5] (setting [7]); 96% (active) in assay [5] (setting [8]); 94.5% (active) in assay [5] (at 50.0 µM); 99% (active) in assay [6] (setting [7]); 94% (active) in assay [6] (setting [8]); 90.5% (active) in assay [6] (at 50.0 µM).
On to `O=C(O)c1cc2c3ccccc3sc2c2ccccc12`, for which the growth inhibition in assay [1] (setting [7]) is -2%; in assay [1] (setting [8]), 4%; in assay [1] (at 50.0 µM), 55.4%; in assay [2] (setting [7]) it was -3%; in assay [2] (setting [8]) it was -4%; in assay [2] (at 50.0 µM), 5.3%. In addition, the growth inhibition was -1% in assay [3] (setting [7]); 3% in assay [3] (setting [8]); 15.1% in assay [3] (at 50.0 µM); -3% in assay [4] (setting [7]); -3% in assay [4] (setting [8]); 2.45% in assay [4] (at 50.0 µM). The growth inhibition in assay [5] (setting [7]) is -3%; in assay [5] (setting [8]), -2%; in assay [5] (at 50.0 µM), 19.7%; in assay [6] (setting [7]), -3%; in assay [6] (setting [8]) it was -2%; in assay [6] (at 50.0 µM), 28%.
For the molecule `N#CC1(C#N)C2C=CC(C3CCC=C32)C1(C#N)C#N` (stereo not given), the growth inhibition in assay [1] (setting [7]) was 14%; in assay [1] (setting [8]), 93% (active); in assay [1] (at 50.0 µM) it was 0.4%; in assay [2] (setting [7]), 17%; in assay [2] (setting [8]) it was 97% (active); in assay [2] (at 50.0 µM) it was 45.3%. For the same molecule, the growth inhibition in assay [3] (setting [7]) was 11%; in assay [3] (setting [8]) it was 96% (active); in assay [3] (at 50.0 µM), 60.5%; in assay [4] (setting [7]), 10%; in assay [4] (setting [8]), 60%; in assay [4] (at 50.0 µM), -16.2%. The growth inhibition is 25% in assay [5] (setting [7]); 97% (active) in assay [5] (setting [8]); 95% (active) in assay [5] (at 50.0 µM); 25% in assay [6] (setting [7]); 97% (active) in assay [6] (setting [8]); 68.8% in assay [6] (at 50.0 µM).
On to `Cc1ccnc(-c2cc(C)ccn2)c1`, for which the growth inhibition in assay [1] (setting [7]) is 6%; in assay [1] (setting [8]), 96% (active); in assay [1] (at 50.0 µM), 64%; in assay [2] (setting [7]), -3%; in assay [2] (setting [8]) it was 98% (active); in assay [2] (at 50.0 µM), 23.1%. Besides, the growth inhibition in assay [3] (setting [7]) was -4%; in assay [3] (setting [8]), 57%; in assay [3] (at 50.0 µM) it was 57.9%; in assay [4] (setting [7]), -1%; in assay [4] (setting [8]), 95% (active); in assay [4] (at 50.0 µM) it was -46.7%. The growth inhibition was 4% in assay [5] (setting [7]); 91% (active) in assay [5] (setting [8]); -3.15% in assay [5] (at 50.0 µM); 7% in assay [6] (setting [7]); 98% (active) in assay [6] (setting [8]); 37.9% in assay [6] (at 50.0 µM).
For `O=C(O)Cc1ccc2c(c1O)C(=O)c1ccccc1C2=O`, the growth inhibition in assay [1] (setting [7]) was 1%; in assay [1] (setting [8]), 20%; in assay [1] (at 50.0 µM), 89.3% (active); in assay [2] (setting [7]), 0%; in assay [2] (setting [8]) it was 31%; in assay [2] (at 50.0 µM), 67.2%. Also, the growth inhibition in assay [3] (setting [7]) was 1%; in assay [3] (setting [8]), 28%; in assay [3] (at 50.0 µM) it was 78.8% (active); in assay [4] (setting [7]), -2%; in assay [4] (setting [8]), 7%; in assay [4] (at 50.0 µM), 57.5%. Moreover, the growth inhibition was 0% in assay [5] (setting [7]); 50% in assay [5] (setting [8]); 65.9% in assay [5] (at 50.0 µM); 0% in assay [6] (setting [7]); 29% in assay [6] (setting [8]); 74.1% (active) in assay [6] (at 50.0 µM).
On to `Clc1ccc(CN2CCN(Cc3ccc(Cl)cc3)C2c2ccc(Cl)cc2)cc1`, for which the growth inhibition in assay [1] (setting [7]) was 17%; in assay [1] (setting [8]), 66%; in assay [1] (at 50.0 µM), 21.9%; in assay [2] (setting [7]) it was 4%; in assay [2] (setting [8]), 58%; in assay [2] (at 50.0 µM), 34.5%. The growth inhibition was 40% in assay [3] (setting [7]); 92% (active) in assay [3] (setting [8]); 53.5% in assay [3] (at 50.0 µM); 26% in assay [4] (setting [7]); 55% in assay [4] (setting [8]); 69.4% in assay [4] (at 50.0 µM). In addition, the growth inhibition in assay [5] (setting [7]) was 33%; in assay [5] (setting [8]) it was 83% (active); in assay [5] (at 50.0 µM) it was 28.1%; in assay [6] (setting [7]), 28%; in assay [6] (setting [8]), 77% (active); in assay [6] (at 50.0 µM), 27.2%.
With `COc1ccc(-c2cc(-c3ccc(OC)cc3OC)[n+](C)c(-c3ccc(OC)cc3OC)c2)cc1`, the growth inhibition in assay [1] (setting [7]) was 97% (active); in assay [1] (setting [8]), 98% (active); in assay [1] (at 50.0 µM) it was 90% (active); in assay [2] (setting [7]) it was 98% (active); in assay [2] (setting [8]), 99% (active); in assay [2] (at 50.0 µM), 93% (active). For the same molecule, the growth inhibition is 98% (active) in assay [3] (setting [7]); 99% (active) in assay [3] (setting [8]); 86.2% (active) in assay [3] (at 50.0 µM); 97% (active) in assay [4] (setting [7]); 98% (active) in assay [4] (setting [8]); 88.2% (active) in assay [4] (at 50.0 µM). Besides, the growth inhibition in assay [5] (setting [7]) is 98% (active); in assay [5] (setting [8]), 99% (active); in assay [5] (at 50.0 µM), 81.8% (active); in assay [6] (setting [7]) it was 97% (active); in assay [6] (setting [8]), 99% (active); in assay [6] (at 50.0 µM), 93% (active).
As for `O=C(CCl)Nc1cc(Cl)ccc1Cl`, the growth inhibition was 2% in assay [1] (setting [7]); 23% in assay [1] (setting [8]); 37.5% in assay [1] (at 50.0 µM); -20% in assay [2] (setting [7]); 26% in assay [2] (setting [8]); 30.8% in assay [2] (at 50.0 µM). Moreover, the growth inhibition in assay [3] (setting [7]) is 6%; in assay [3] (setting [8]), 30%; in assay [3] (at 50.0 µM), 43.4%; in assay [4] (setting [7]), 5%; in assay [4] (setting [8]), 20%; in assay [4] (at 50.0 µM), 18.1%. Also, the growth inhibition in assay [5] (setting [7]) is 10%; in assay [5] (setting [8]), 83% (active); in assay [5] (at 50.0 µM), 84.6% (active); in assay [6] (setting [7]) it was 2%; in assay [6] (setting [8]), 18%; in assay [6] (at 50.0 µM), 4.8%.
Consider `CSC(=S)N/N=C/c1cccc(C)n1`, for which the growth inhibition in assay [1] (setting [7]) was 13%; in assay [1] (setting [8]), 71% (active); in assay [1] (at 50.0 µM) it was 95.1% (active); in assay [2] (setting [7]), 5%; in assay [2] (setting [8]), 60%; in assay [2] (at 50.0 µM), 82.1% (active). The growth inhibition was 3% in assay [3] (setting [7]); 69% in assay [3] (setting [8]); 66.2% in assay [3] (at 50.0 µM); -8% in assay [4] (setting [7]); 26% in assay [4] (setting [8]); 67.7% in assay [4] (at 50.0 µM). Moreover, the growth inhibition in assay [5] (setting [7]) is 1%; in assay [5] (setting [8]), 72% (active); in assay [5] (at 50.0 µM), 86.8% (active); in assay [6] (setting [7]), 30%; in assay [6] (setting [8]), 80% (active); in assay [6] (at 50.0 µM) it was 82.6% (active).
Turning to `c1ccc2c3ccn4ccc5c6ccccc6[nH]c5c4c-3nc2c1`, the growth inhibition was 38% in assay [1] (setting [7]); 96% (active) in assay [1] (setting [8]); 65.3% in assay [1] (at 50.0 µM); 28% in assay [2] (setting [7]); 88% (active) in assay [2] (setting [8]); 47.1% in assay [2] (at 50.0 µM). Moreover, the growth inhibition in assay [3] (setting [7]) is 27%; in assay [3] (setting [8]), 93% (active); in assay [3] (at 50.0 µM), 47.2%; in assay [4] (setting [7]) it was 24%; in assay [4] (setting [8]), 39%; in assay [4] (at 50.0 µM) it was 34.1%. Moreover, the growth inhibition is 29% in assay [5] (setting [7]); 96% (active) in assay [5] (setting [8]); 43.8% in assay [5] (at 50.0 µM); 33% in assay [6] (setting [7]); 98% (active) in assay [6] (setting [8]); 85.4% (active) in assay [6] (at 50.0 µM).

The record behind these values is PubChem BioAssay (NCI).
